# Activity calls are given as the source filed them. How the source made its calls: active means hit-call score of the fitted dose curve at least 0.9, where 1 is the maximum; inactive means score below 0.9.
# Target: Hypoxia-inducible factor 1-alpha (Homo sapiens) (UniProt Q16665)
# Experiment: ATG_HIF1a_CIS: Attagene CIS-FACTORIAL HepG2 Assay for human Hypoxia Inducible Factor 1 (HIF1A) (AID 2282951)
# Conditions: HepG2 Attagene cis-factorial HIF1a reporter transcription; actives raise or lower the signal
# Experimental: ATG_CIS is a cell-based, multiplexed-readout assay that uses HepG2, a human liver cell line, with measurements taken at 24 hours after chemical dosing in a 24-well plate.ATG_HIF1a_CIS is one of 52 assay component(s) measured or calculated from the ATG_CIS assay. It is designed to make measurements of mRNA induction, a form of inducible reporter, as detected with fluorescence intensity signals by Reverse transcription polymerase chain reaction (RT-PCR) and Capillary electrophoresis technology.Data from the assay component ATG_HIF1a_CIS was analyzed into 1 assay endpoint. This assay endpoint, ATG_HIF1a_CIS, was analyzed with bidirectional fitting relative to DMSO as the negative control and baseline of activity. Using a type of inducible reporter, measures of mRNA for gain or loss-of-signal activity can be used to understand the reporter gene at the transcription factor-level as they relate to the gene HIF1A. Furthermore, this assay endpoint can be referred to as a primary readout, because this assay has produced multiple assay endpoints where this one serves a reporter gene function. To generalize the intended target to other relatable targets, this assay endpoint is annotated to the dna binding intended target family, where the subfamily is basic helix-loop-helix protein.
# Human liver HepG2 cells are transiently transfected with multiple reporter transcription units (MRTUs) in 6-well plates using FuGene 6 reagent (Roche; 3 ml FuGene/1 mg DNA). The MRTU constructs are regulated by a cis-regulating element (promoter). […] A major difference between the CIS and TRANS system is that in CIS activities of endogenous TFs are measured, whereas the TRANS assay evaluates changes in activities of exogenous, chimeric NR-Gal4 proteins. […] At the end of 24 hour incubation, total RNA was isolated using TriZol reagent (Invitrogen). The isolated RNA is then reverse-transcribed using oligo(dT) primer and Mo-MLV reverse transcriptase (Invitrogen) with DNAse I (Ambion) treatment for 30 min. The one-tenth of the produced cDNA was amplified by PCR using Taq DNA polymerase (Invitrogen) and two reporter sequence-specific primers. The PCR products were fluorescently labeled by primer extension with 6-arboxyfluorescein (6-FAM) 5'-labeled reporter sequence-specific primer (2 min at 95 C, 20 s at 68 C and 10 min at 72 C) and these products were digested with 5U of HpaI (New England Biolabs) for 2h at 37 C. The fragments were purified using Qiaquick PCR columns (Qiagen), analyzed on an ABI 3130xL genetic analyzer (Applied Biosystems) with peak positions identified by using a set of X-rhodamine (ROX)-labeled MapMarker1000 molecular weight standards (BioVentures). The raw capillary electrophoresis data was processed using Attagraph software (Attagene).
# Hypoxia-inducible factor 1-alpha (Homo sapiens), sequence (Q16665 whole entry, looked up): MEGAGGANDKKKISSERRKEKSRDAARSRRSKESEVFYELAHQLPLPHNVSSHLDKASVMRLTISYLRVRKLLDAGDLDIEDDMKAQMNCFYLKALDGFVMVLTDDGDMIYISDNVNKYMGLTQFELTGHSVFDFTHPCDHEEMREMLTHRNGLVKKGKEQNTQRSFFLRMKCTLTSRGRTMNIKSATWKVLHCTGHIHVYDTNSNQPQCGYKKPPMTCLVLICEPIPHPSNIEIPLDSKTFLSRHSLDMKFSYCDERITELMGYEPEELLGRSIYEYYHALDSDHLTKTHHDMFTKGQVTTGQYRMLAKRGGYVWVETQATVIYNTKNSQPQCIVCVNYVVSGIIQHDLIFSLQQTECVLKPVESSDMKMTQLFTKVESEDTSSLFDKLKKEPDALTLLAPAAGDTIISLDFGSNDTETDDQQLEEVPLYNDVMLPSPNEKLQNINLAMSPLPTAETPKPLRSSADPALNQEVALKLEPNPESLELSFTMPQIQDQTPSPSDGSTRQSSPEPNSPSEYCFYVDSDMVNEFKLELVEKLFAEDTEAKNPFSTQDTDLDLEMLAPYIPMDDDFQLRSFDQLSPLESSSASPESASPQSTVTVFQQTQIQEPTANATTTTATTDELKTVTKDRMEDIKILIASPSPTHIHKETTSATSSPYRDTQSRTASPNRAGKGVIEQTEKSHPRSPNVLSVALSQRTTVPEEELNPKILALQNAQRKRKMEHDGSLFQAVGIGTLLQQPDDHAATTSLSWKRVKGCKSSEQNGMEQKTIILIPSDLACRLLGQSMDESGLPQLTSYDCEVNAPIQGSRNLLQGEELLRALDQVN
SMILES,outcome,AC50
Cc1ccc(C)o1,inactive,
CC=CC=CCOC(=O)C(C)C,inactive,
CC(C)CCOC(=O)c1ccccc1,inactive,
IC(I)I,inactive,
CC(=O)OCCCc1ccccc1,inactive,
CC(=O)NCCO,inactive,
C[C@@H]1CCN(C(=O)[C@H](CCCN=C(N)N)NS(=O)(=O)c2cccc3c2NC[C@H](C)C3)[C@@H](C(=O)O)C1,inactive,
O=C(O)c1ccc(O)cc1,inactive,
CCCCCCOCCOCCO,inactive,
NC(=S)NNC(N)=S,inactive,
N#Cc1ccc(CC(=O)c2cccc(C(F)(F)F)c2)cc1,inactive,
CCC(=O)OCCOc1ccccc1,inactive,
CN1C(=O)c2ccccc2C1=O,inactive,
CCC(Cl)C(Cl)C(Cl)CC(Cl)C(Cl)C(C)Cl (stereo not given),inactive,
Nc1ccn([C@H]2CS[C@@H](CO)O2)c(=O)n1,inactive,
CCc1ccc(O)c(OC)c1,inactive,
CC/C=C\CC/C=C/CO,inactive,
Cc1cccc(Nc2ccccc2)c1,inactive,
CCOC(=O)CCc1ccccc1,inactive,
CC1(C)O[C@@H]2[C@@H](CO[C@@]3(COS(N)(=O)=O)OC(C)(C)O[C@@H]23)O1,inactive,

SMILES,outcome,AC50
CN1CCOCC1,inactive,
C1CCOC1,inactive,
CCC1CCCCC1,inactive,
CC(C)Nc1nc(N)nc(Cl)n1,inactive,
COc1ccc(CCC(C)=O)cc1,inactive,
CCCC(C)C(O)CC (stereo not given),inactive,
C[C@H]1C[C@@H](O)CC(C)(C)C1,inactive,
CS(=O)(=O)c1ccc(Cl)cc1,inactive,
CCCC(=O)OC(C)(C)Cc1ccccc1,inactive,
N[C@@H](Cc1cc(I)c(Oc2cc(I)c(O)c(I)c2)c(I)c1)C(=O)O,,18.9 µM (active)
CN(C)c1ccncc1,inactive,
O=[N+]([O-])c1cccc(Cl)c1,inactive,
CCCCSCCCC,inactive,
O=CN1CCOCC1,,51.7 µM (active)
CC[N+](C)(CC)CC,inactive,
O=P(O)(O)O,inactive,
N#Cc1cscn1,inactive,
CCCCC(CC)COC(C)=O (stereo not given),inactive,
CCCC[P+](CCCC)(CCCC)CCCC,inactive,
C=CCCC(=O)/C=C/C1C(C)=CCCC1(C)C (stereo not given),inactive,

# — PubChem BioAssay (EPA / NIEHS)
